The source of these data is PubChem BioAssay (Tox21).

Assay [1] can be described thus: Nuclear factor erythroid 2-related factor 2/antioxidant responsive element (Nrf2/ARE) small molecule agonists: qHTS cell viability counter screen in human keratinocytes (AID 1919968; active = well fitted curve in the direction sought with a large enough effect in the repeat runs; an effect the other way counts as inactive or inconclusive; also: nearly all actives have a fitted effect of over 55% in size). The method in brief: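 KeratinoSens cells (HaCaT keratinocytes stably carrying an ARE-luciferase reporter) were seeded at 1,500 cells/well and rested 5 h at 37 C/5% CO2. They were then exposed to compounds in DMSO for 23 h. Viability was read by CellTiter-Fluor fluorescence after 1 h.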

The nature of assay [2]: Nuclear factor erythroid 2-related factor 2/antioxidant responsive element (Nrf2/ARE) small molecule agonists: luciferase reporter gene qHTS assay in human keratinocytes (AID 1919969). Also: nearly all actives have a fitted effect of over 35% in size. Also: potency is read from the fitted curve at half-maximal effect.
In assay [3] the target is Gonadotropin-releasing hormone receptor (Homo sapiens) (UniProt P30968). The assay can be described thus: Human gonadotropin-releasing hormone receptor (GnRHR) small molecule agonists, calcium flux assay in GnRHR-HEK293 cells (AID 1920063). Also: nearly all actives have a fitted effect of over 35% in size. The method in brief:
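HEK293 cells stably expressing human GnRHR were plated 18 h at 37 °C, loaded with calcium dye 1 h at 37 °C, then given compound in agonist mode; fluorescence (Ex/Em 480/540) read kinetically for 3 min at 1 s intervals.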
(Calcium assays in cells follow changes in intracellular calcium, usually with a dye or a luminescent sensor.)

The target of assay [4] is KiSS-1 receptor (Homo sapiens) (UniProt Q969F8). The assay can be described thus: Human kisspeptin (KISS1R) small molecule agonists, calcium flux assay in KISS1R-HEK293 cells (AID 1920064; active = well fitted curve in the direction sought with a large enough effect in the repeat runs; an effect the other way counts as inactive or inconclusive). The method in brief:
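HEK293 cells stably expressing human KISS1R were plated 18 h at 37 °C, loaded with calcium dye for 1 h at 37 °C, then given compound by pin tool. Fluorescence (Ex/Em 480/540) was read kinetically for 3 min.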

Assay [5] can be described thus: G protein-coupled receptor (GPCR) small molecule agonists, calcium flux assay: HEK293 wild type cell line counter screen (AID 1920065). A digest of the protocol:
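Cells were plated and cultured 18 h at 37 C/5% CO2, then loaded with calcium dye for 1 h at 37 C. Compounds in DMSO were pin-transferred in agonist mode, and fluorescence (Ex/Em 480/540) was read kinetically for 3 min at 1 s intervals.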

A short description of assay [6]: p53 small molecule agonists, cell-based qHTS assay with human liver microsomes (AID 1963577). The method in brief: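 Compounds act here after metabolic activation: human liver microsomes and NADPH, both at 0.5 mg/mL final, were co-added to p53RE-bla cells. Incubation ran 16 h at 37 C, followed by LiveBLAzer detection.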
Assay [7] in a line: p53 small molecule agonists, cell-based qHTS assay with rat liver microsomes (AID 1963578). A digest of the protocol: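 Read-out is beta-lactamase reporter fluorescence (LiveBLAzer, 2 h, room temperature, dark) in p53RE-bla cells treated 16 h at 37 C with compound, rat liver microsomes and NADPH, both 0.5 mg/mL final.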
Assay [8] is described as follows: p53 small molecule agonists, cell-based qHTS assay with human liver microsomes: qHTS cell viability counter screen (AID 1963579). Also: nearly all actives have a fitted effect of over 45% in size. The method in brief: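 Cells carrying the p53 response-element beta-lactamase reporter are treated for 16 h at 37 C with test compounds in the presence of human liver microsomes and NADPH (both 0.5 mg/mL final); ATP-based CellTiter-Glo luminescence then reports viability.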
(In general: qHTS replaces the single test concentration by a dilution series.)

Assay [9] can be described thus: p53 small molecule agonists, cell-based qHTS assay with rat liver microsomes: qHTS cell viability counter screen (AID 1963580). Also: nearly all actives have a fitted effect of over 45% in size. A digest of the protocol:
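p53RE-bla HCT-116 cells were exposed 16 h at 37 C to compounds with rat liver microsomes (0.5 mg/mL) and NADPH (0.5 mg/mL). Viability was measured in the same wells as ATP content by CellTiter-Glo luminescence.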

Assay [10] is described as follows: p53 small molecule agonists, cell-based qHTS assay: qHTS cell viability counter screen (AID 1963581). Also: nearly all actives have a fitted effect of over 45% in size. A digest of the protocol:
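p53RE-bla HCT-116 cells were exposed to compounds for 16 h at 37 C; after the beta-lactamase FRET read in the same wells, CellTiter-Glo was added and luminescence (intracellular ATP) read after 30 min at room temperature.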

Assay [11] is described as follows: p53 small molecule agonists, cell-based qHTS assay (AID 1963582; active = well fitted activation curve with a large enough effect in the signal ratio in the repeat runs, not every such curve was filed as active; the % refers to the signal ratio). The method in brief: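 p53RE-bla beta-lactamase reporter cells rested 5 h at 37 C/5% CO2, then received compounds in DMSO by pin transfer and were incubated 16 h at 37 C. LiveBLAzer B/G FRET substrate was loaded for 2 h at room temperature before fluorescence reading.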
The target of assay [12] is Beta-2 adrenergic receptor (Homo sapiens) (UniProt P07550). The assay can be described thus: Adrenergic beta2 receptor (ADRB2) small molecule antagonists, cell-based qHTS assay (AID 1963592). Also: series mostly up to about 92 µM; nearly all actives have a fitted effect of over 50% in size. The method in brief:
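Cells (CHO, stable ADRB2 overexpression) incubated 18-20hr at 37C; compounds added from DMSO; agonist mix (1nM isoproterenol, 100uM IBMX, 25uM Ro-20-1724) added; 0.5hr RT; d2-cAMP and anti-cAMP-cryptate added; 1hr RT; 665/615 nm read.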

For assay [13] the target is unchanged. The assay can be described thus: Adrenergic beta2 receptor (ADRB2) small molecule agonists, cell-based qHTS assay (AID 1963593).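 Also: CHO cells stably overexpressing human ADRB2.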 A digest of the protocol: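 CHO cells stably over-expressing ADRB2 were plated overnight at 37C, then dosed with compounds plus a stimulation mix containing 100uM IBMX and 25uM Ro-20-1724 for 0.5hr at room temperature. cAMP was measured by HTRF competition, 1hr.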

The target in assay [14] is D(2) dopamine receptor (Homo sapiens) (UniProt P14416). The assay is described as follows: Dopamine D2 receptor (DRD2) small molecule agonists, cell-based qHTS assay (AID 1963594). Also: nearly all actives have a fitted effect of over 35% in size. A digest of the protocol: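 HEK293 cells stably expressing human DRD2, pre-treated with PDE inhibitor Ro20-1724 (0.1 mM final) and compound 10 min at room temperature, then stimulated with NKH477 (200nM […]) for 30 min. cAMP read by HTRF (665/620 nm).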
D(2) dopamine receptor (Homo sapiens), sequence (P14416 whole entry, looked up): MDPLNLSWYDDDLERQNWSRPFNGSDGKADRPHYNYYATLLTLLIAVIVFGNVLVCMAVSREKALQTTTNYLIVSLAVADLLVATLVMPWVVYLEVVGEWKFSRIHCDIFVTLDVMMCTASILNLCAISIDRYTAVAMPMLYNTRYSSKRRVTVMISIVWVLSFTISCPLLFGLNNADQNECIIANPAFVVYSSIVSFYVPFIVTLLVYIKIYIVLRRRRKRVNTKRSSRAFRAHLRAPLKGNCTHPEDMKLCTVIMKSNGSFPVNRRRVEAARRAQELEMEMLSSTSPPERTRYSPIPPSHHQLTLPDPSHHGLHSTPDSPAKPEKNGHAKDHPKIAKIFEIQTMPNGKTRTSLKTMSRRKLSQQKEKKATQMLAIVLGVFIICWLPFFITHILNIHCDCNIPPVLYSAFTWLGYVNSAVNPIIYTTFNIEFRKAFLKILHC

The target is the same in assay [15]. The assay is described as follows: Dopamine D2 receptor (DRD2) small molecule antagonists, cell-based qHTS assay (AID 1963595; active = well fitted inhibition curve with a large enough effect in the signal ratio in the repeat runs, with a control signal flat; the % refers to the signal ratio). A digest of the protocol:
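HTRF cAMP read-out at 665 and 620 nm emission (340 nm excitation). Antagonist mode: compounds were tested against 12 nM quinpirole in DRD2-HEK293 cells, with 200 nM NKH477 raising cAMP and 0.1 mM Ro20-1724 blocking its breakdown.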

In assay [16] the target is 5-hydroxytryptamine receptor 2A (Homo sapiens) (UniProt P28223). The assay is described as follows: 5-hydroxytryptamine receptor 2A (HTR2A) small molecule antagonists, cell-based qHTS assay (AID 1963586). Also: nearly all actives have a fitted effect of over 45% in size. A digest of the protocol:
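Antagonist-mode intracellular calcium assay: DOI (4 nM) added after 5 min compound pre-incubation at room temperature to dye-loaded HTR2A-CHO cells. Fluorescence followed for 3 min, sampled every second.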

Assay [17] has the same target. The assay can be described thus: 5-hydroxytryptamine receptor 2A (HTR2A) small molecule agonists, cell-based qHTS assay (AID 1963587). Also: nearly all actives have a fitted effect of over 30% in size. Also: potency is read from the fitted curve at half-maximal effect. The method in brief:
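CHO cells stably expressing human HTR2A, plated 18 h, loaded with calcium dye 1 h at 37 C. Agonist mode: compounds added and intracellular calcium fluorescence recorded kinetically for 2 min at 1 sec intervals.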

Assay [18] concerns the target Muscarinic acetylcholine receptor M1 (Homo sapiens) (UniProt P11229). The assay can be described thus: Cholinergic receptor muscarinic 1 (CHRM1) small molecule antagonists, cell-based qHTS assay (AID 1963588). Also: nearly all actives have a fitted effect of over 40% in size. The method in brief: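 CHRM1-CHO calcium-flux assay, antagonist mode. Cells were seeded 18 h, dye-loaded 1 h at 37 C and given compound for 5 min at RT, then acetylcholine was added at 50nM. FDSS fluorescence was read 3 min; 15 concentrations, three runs.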

Assay [19] in a line: cAMP Responsive Elements (CRE) small molecule agonists, cell-based qHTS assay (AID 1963590). The method in brief: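 CRE-bla HEK 293T cells in DMEM with 10% dialyzed FBS, NEAA, pyruvate and 25 mM HEPES were plated 18 h at 37 C/5% CO2, then exposed to compounds in DMSO for 3 h before LiveBLAzer B/G FRET substrate addition.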
A short description of assay [20]: cAMP Responsive Elements (CRE) small molecule antagonists, cell-based qHTS assay (AID 1963591; active = well fitted inhibition curve with a large enough effect in the signal ratio in the repeat runs, not every such curve was filed as active; the % refers to the signal ratio). A digest of the protocol:
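CRE-bla HEK293T cells were plated 18 h at 37 °C/5% CO2, pinned with compound in DMSO, then stimulated with NKH477 at 0.25 uM final for 3 h. LiveBLAzer B/G FRET substrate was added and plates incubated 2 h at room temperature.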

“And” between values parts separate entries of the source, which are not always exact repeats. Equal values may be shown once. Inconclusive results are not listed. Some structures have more than one record in an assay (separate samples or runs), and their calls can disagree. The source made the active and inactive calls. Unless noted, calls follow the shape of the full dose curve.
% is scaled to controls: 0 for no effect and ±100 for the full control effect.

KiSS-1 receptor (Homo sapiens), sequence (Q969F8 whole entry, looked up): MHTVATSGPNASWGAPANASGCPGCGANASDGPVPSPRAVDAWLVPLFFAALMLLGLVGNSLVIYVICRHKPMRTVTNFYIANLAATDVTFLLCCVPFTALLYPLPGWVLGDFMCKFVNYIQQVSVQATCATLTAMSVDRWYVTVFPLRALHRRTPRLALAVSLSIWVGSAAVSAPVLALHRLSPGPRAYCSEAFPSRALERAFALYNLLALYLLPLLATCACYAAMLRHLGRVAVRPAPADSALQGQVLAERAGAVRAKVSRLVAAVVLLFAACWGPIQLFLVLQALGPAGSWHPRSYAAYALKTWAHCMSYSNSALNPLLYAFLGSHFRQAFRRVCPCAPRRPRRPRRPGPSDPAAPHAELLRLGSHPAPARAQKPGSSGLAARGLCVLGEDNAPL
Muscarinic acetylcholine receptor M1 (Homo sapiens), sequence (P11229 whole entry, looked up): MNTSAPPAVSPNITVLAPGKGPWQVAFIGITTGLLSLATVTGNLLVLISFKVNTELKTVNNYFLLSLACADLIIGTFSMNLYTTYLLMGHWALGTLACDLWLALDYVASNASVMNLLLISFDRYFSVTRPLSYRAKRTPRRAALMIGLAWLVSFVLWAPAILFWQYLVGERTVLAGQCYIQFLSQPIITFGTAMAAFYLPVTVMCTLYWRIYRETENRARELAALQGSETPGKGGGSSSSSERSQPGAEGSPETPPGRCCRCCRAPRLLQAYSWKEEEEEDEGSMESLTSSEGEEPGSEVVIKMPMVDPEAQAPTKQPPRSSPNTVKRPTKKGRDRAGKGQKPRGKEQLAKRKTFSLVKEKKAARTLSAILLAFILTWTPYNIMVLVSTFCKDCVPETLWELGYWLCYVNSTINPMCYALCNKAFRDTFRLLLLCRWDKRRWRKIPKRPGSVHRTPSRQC
Beta-2 adrenergic receptor (Homo sapiens), sequence (P07550 whole entry, looked up): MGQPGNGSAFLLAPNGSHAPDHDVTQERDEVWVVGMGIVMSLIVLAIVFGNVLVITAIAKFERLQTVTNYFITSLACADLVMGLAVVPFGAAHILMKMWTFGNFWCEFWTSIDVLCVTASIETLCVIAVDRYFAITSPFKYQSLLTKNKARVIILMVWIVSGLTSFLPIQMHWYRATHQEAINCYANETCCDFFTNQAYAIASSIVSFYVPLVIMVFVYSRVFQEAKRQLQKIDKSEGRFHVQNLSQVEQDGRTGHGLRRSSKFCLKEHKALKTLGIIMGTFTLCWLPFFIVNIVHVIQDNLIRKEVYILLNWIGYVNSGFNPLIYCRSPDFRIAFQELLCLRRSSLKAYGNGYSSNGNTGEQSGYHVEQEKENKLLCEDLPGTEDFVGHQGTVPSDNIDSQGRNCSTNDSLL
5-hydroxytryptamine receptor 2A (Homo sapiens), sequence (P28223 whole entry, looked up): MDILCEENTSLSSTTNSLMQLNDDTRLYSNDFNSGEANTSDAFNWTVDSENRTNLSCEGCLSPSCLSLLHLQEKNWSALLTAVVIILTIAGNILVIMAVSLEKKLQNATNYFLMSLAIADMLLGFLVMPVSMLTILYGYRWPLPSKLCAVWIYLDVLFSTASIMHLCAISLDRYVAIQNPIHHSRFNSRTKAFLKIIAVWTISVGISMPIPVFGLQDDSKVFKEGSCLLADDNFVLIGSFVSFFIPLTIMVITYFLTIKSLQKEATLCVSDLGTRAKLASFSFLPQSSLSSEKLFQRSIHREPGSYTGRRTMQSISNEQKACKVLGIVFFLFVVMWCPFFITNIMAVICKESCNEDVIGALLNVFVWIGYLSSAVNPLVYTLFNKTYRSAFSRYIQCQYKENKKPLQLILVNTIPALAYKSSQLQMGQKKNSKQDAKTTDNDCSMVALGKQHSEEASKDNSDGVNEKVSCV
Gonadotropin-releasing hormone receptor (Homo sapiens), sequence (P30968 whole entry, looked up): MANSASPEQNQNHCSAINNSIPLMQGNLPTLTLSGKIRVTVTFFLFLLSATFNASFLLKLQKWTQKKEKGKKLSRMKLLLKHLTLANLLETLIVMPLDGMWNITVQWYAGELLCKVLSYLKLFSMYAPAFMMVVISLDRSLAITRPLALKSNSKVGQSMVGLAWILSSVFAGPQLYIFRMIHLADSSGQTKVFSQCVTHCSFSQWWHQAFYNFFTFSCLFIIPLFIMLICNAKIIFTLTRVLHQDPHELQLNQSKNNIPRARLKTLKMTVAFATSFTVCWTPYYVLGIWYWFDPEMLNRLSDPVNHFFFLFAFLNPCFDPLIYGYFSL

`CC(=O)O[C@]1(C(C)=O)CC[C@H]2[C@@H]3C=C(Cl)C4=CC(=O)CC[C@]4(C)[C@H]3CC[C@@]21C`: the Potency entry in assay [1], in [3], in assay [4], in assay [5], in assay [6] and in [7] was “inactive” each time. Besides, the Potency entry in assay [8], in [9], in assay [10], in [11], in [12] and in [13] was “inactive” throughout. Also, the Potency entry in assay [14] and in assay [15] was “inactive” in each case. The Potency in assay [2] was 68.5 µM (active) and inactive.
As for `Cc1ccc(C(C)C)cc1`, the Potency entry in [1], in assay [2], in assay [3], in assay [4], in [5] and in assay [6] was “inactive” each time. The Potency entry in assay [7], in assay [8], in assay [9], in assay [10], in assay [16] and in [17] was “inactive” throughout. The Potency result in assay [18], in assay [19], in assay [20], in assay [12], in [13] and in assay [14] was “inactive” each time. Also, the Potency result in assay [15] was “inactive”.
`O=[Se](O)O`: the Potency result in [1], in assay [3], in assay [4], in assay [5], in assay [6] and in [7] was “inactive” throughout. The Potency entry in assay [9], in assay [10], in assay [18], in [12], in [14] and in assay [15] was “inactive” in each case. Further, the Potency entry in assay [2] was “inactive and 5.23 µM (active)”; in assay [17], 19.5 µM (active). In assay [8], the activity change, negative = cytotoxicity was -2.48% [at 13.5 µM] (inactive). Moreover, in [16], the activity, negative = inhibition was 3.34% [at 12.7 µM] (inactive). Further, in assay [17], the activation was -0.26% [at 15.9 µM] (inactive). Also, the activity change, negative = inhibition in assay [20] is 2.98% [at 18.9 µM] (inactive).
`CCC(C)OC(=O)c1ccc(O)cc1` (stereo not given): the Potency entry in assay [1], in assay [2], in assay [3], in [4], in [5] and in assay [6] was “inactive” in each case. For the same molecule, the Potency entry in assay [7], in [8], in [9], in assay [10], in assay [16] and in [17] was “inactive” in each case. Besides, the Potency result in [18], in assay [19], in assay [20], in [12], in assay [14] and in assay [15] was “inactive” each time.
`Nc1cccc(N)c1`: the Potency result in assay [1], in [3], in [4], in assay [5], in assay [6] and in assay [7] was “inactive” each time. Besides, the Potency entry in [8], in [9], in assay [10], in assay [16], in [17] and in assay [18] was “inactive” each time. In addition, the Potency entry in assay [19], in assay [20], in [14] and in [15] was “inactive” throughout. Besides, the Potency result in assay [2] was “inactive and 21.4 µM (active)”.
Consider `NNCCc1ccccc1`, for which the Potency entry in assay [1], in [3], in [4], in [5], in assay [6] and in [7] was “inactive” each time. The Potency entry in assay [8], in assay [9], in [10], in [11], in assay [19] and in assay [20] was “inactive” each time. The Potency result in assay [12], in assay [13], in [14] and in assay [15] was “inactive” throughout. For the same molecule, the Potency in assay [2] was 3.87 µM (active) and 8.41 µM (active).
Take `CN/C(=C\[N+](=O)[O-])NCCSCc1csc(CN(C)C)n1`: the Potency result in [1], in [2], in assay [3], in assay [4], in assay [5] and in assay [6] was “inactive” in each case. For the same molecule, the Potency result in [7], in assay [8], in assay [9], in assay [10], in [11] and in [19] was “inactive” in each case. In addition, the Potency result in [12], in [13], in assay [14] and in [15] was “inactive” each time.
